Hit rate of the full screen: of about 56,000 […], about 2,900 (5.2%) were called active. Rule as the data show it: active = GI50 up to about 1.1 µM and inactive = higher. A selection follows. Measured potencies and affinities stand elsewhere.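 Results reflect a 48-hour exposure of cells in 96-well plates to compound at five concentrations. GI50 marks 50% less growth.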
These substances were tested on SK-OV-3 (assay: NCI tumour cell line growth inhibition, 48 h).
Work on “[Bis(aminomethyl)tetramethylenesilane]tetrachloropaltinum(IV), CHEMBL2146189” yielded a GI50 of 6.97 µM.
In the case of “cis-Bis[[(trimethylsilyl)methyl]amino]tetrachloroplatinum(IV), CHEMBL2146191”, the GI50 is reported as 17.6 µM.
With “[Bis(aminomethyl)ethylmethylsilane]tetrachloroplatinum(IV), CHEMBL2146192” the GI50 was 13.1 µM.
With CISPLATIN, CHEMBL11359 the GI50 was 5.35 µM.
For “[Bis(aminomethyl)dimethylsilane]dichloroplatinum (II), CHEMBL2146201”, the GI50 was > 100 µM.
“mu-(1,7-nanodiamine-N,N')bis-(cis-aminedichloroplatimum (II)), CHEMBL2146215” showed a GI50 of 64.9 µM.
In the case of “[Bis(aminomethyl)pentamethylenesilane]tetrachloropaltinum(IV), CHEMBL2146204”, the GI50 is reported as 4.5 µM.
“[Bis(aminomethyl)dimethylsilane]tetrachloroplatinum(IV), CHEMBL2146190” gave a GI50 of 12.8 µM.
Work on “[Bis(aminomethyl)pentamethylenesilane]dichloropaltinum(II), CHEMBL2146202” yielded a GI50 of 5.12 µM.
“[Bis(aminomethyl)diethylsilane]tetrachloroplatinum(IV), CHEMBL2146203” showed a GI50 of 1.69 µM.
“[Bis(aminomethyl)tetramethylenesilane]dichloropaltinum(II), CHEMBL2146205” gave a GI50 of 26.2 µM.

Source: ChEMBL document CHEMBL1201862, “PubChem BioAssay data set” (2004)
